# ERG Ets-DNA blk: qHTS for Small Molecule Inhibitors of the ERG Ets/DNA interaction | Transcriptional regulator ERG (Homo sapiens), P11308 | fluorescence polarization, His-ERG Ets domain / labelled DNA | Potency, µM (series often up to 76.9 µM), for the others: at the highest dose FP activity, negative = inhibition, hits mostly inhibitors | 370,000 tested, 0.028% active; active means well fitted inhibition curve with a large enough effect in the polarisation, with a control signal flat; inconclusive means small, poorly fitted or top-dose-only effect, or effect the other way, or a change in a side signal; inactive means no such curve, though single readings can be large or run the other way; the % refers to the polarisation;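 further: polarization taken with two DNA probes labelled with fluorescein and Texas red; % of control where 0% means no effect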
#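 His-tagged ERG Ets domain (1 uM in the protein solution; 300mM KCl, 50mM Tris-HCl, 1mM EDTA, 1mM DTT, pH 7.5) received compound, then a probe mix of 5 nM fluorescein-DNA and 100nM Texas-615-DNA. Fluorescence polarization was read for both dyes.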
# BLM inh: qHTS Assay for Inhibitors of Bloom's syndrome helicase (BLM); RecQ-like DNA helicase BLM (Homo sapiens), P54132; recombinant BLM DNA unwinding, fluorescence dequenching; Potency, µM (highest dose often 56.1 µM), for the others: at the top dose activity change, negative = inhibition, actives largely listed as inhibitors; 350,000 tested, 0.2% active; AID 2528, 2010;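 further: plate controls were vehicle for no effect and no enzyme for full effect; nearly all actives have a fitted effect of over 35% in size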
# TRb SRC2 PPI: qHTS for Inhibitors of the Interaction of Thyroid Hormone Receptor and Steroid Receptor Coregulator 2; TRbeta-SRC2 peptide binding, fluorescence polarization; receptor liganded with 1 µM T3; Potency, µM (series often up to 106 µM), for the others: top-dose activity change, negative = inhibition, actives largely listed as inhibitors; 280,000 tested, 0.065% active; AID 1469, 2008;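 further: plate controls were bound peptide for no effect and peptide without receptor for full effect; nearly all actives have a fitted effect of over 50% in size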
#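 Human TRb LBD (0.6 uM) plus Texas Red-labeled SRC2 peptide (20 nM), 1uM T3, 5% DMSO, 5 hr at ambient temperature. Decreased polarization (555/632 nm) flags inhibition; data normalized to free and bound peptide controls.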
# TexasRed fluor: Total Fluorescence Counterscreen for Inhibitors of the Interaction of Thyroid Hormone Receptor and Steroid Receptor Coregulator 2. Potency, µM (titrated, usually from 106 µM), for the others: at the top dose fluorescence change, negative = quenching. TRb/SRC2 Texas Red total fluorescence interference. 280,000 tested, 0.29% active; active means well fitted curve in either direction with a large enough effect; inconclusive means small, poorly fitted or top-dose-only effect; further: on the % scale 0 is the no-effect control and ±100 the full control effect
#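 Human TRb ligand-binding domain at 0.6 uM with 20 nM Texas Red SRC2 peptide in Tris buffer containing 1 uM T3 and 5% DMSO, incubated with compound 5 h at ambient temperature. Total fluorescence (555/632 nm) calculated as parallel + 2 × perpendicular.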
# RECQ1 inh-1: qHTS Assay for Inhibitors of RecQ-Like Dna Helicase 1 (RECQ1); Potency, µM (series often up to 57.3 µM), for the others: at the highest dose activity, negative = inhibition, actives largely listed as inhibitors; RECQ1 DNA unwinding, red fluorescence kinetic read; ATP-dependent DNA helicase Q1 (Homo sapiens), P46063; 240,000 tested, 0.54% active;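 further: plate controls were vehicle for no effect and no enzyme for full effect; nearly all actives have a fitted effect of over 30% in size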
#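 50 nM RECQ1T1 preincubated 15 min with compound in Tris pH 8.0 buffer with MgCl2, DTT, Tween-20 and 2.5 ug/ml poly(dI-dC); started with 200 nM TAMRA/BHQ-2 forked duplex and 2 mM ATP. Unwinding read as fluorescence (525/598 nm), two reads 2 h apart.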
# GoLoco inh red: qHTS Assay for Inhibitors of RGS12 GoLoco Motif Activity (Red Fluorophore) | Potency, µM (top dose mostly 61.6 µM), inactives show at the top dose activity, negative = inhibition, usual class: inhibitors | Gai1:RGS12 GoLoco peptide FP, rhodamine, 10 min | 230,000 tested, 0.44% active | Guanine nucleotide-binding protein G(i) subunit alpha-1 (Homo sapiens), P63096; active means well fitted inhibition curve with a large enough effect, not every such curve was filed as active; inactive means no such curve, though single readings can be large or run the other way; further: on the % scale 0 is the no-effect control and ±100 the full control effect; nearly all actives have a fitted effect of over 30% in size
# RECQ1 conf: Confirmation qHTS Assay for Inhibitors of RecQ-Like Dna Helicase 1 (RECQ1); shares compounds with RECQ1 inh-1; RECQ1 helicase DNA unwinding, fluorescence; Potency, µM (doses to about 229 µM), without a hit: top-dose activity change, negative = inhibition, usual class: inhibitors; 610 tested, 28% active; further: on the % scale 0 is the no-effect control and ±100 the full control effect; nearly all actives have a fitted effect of over 45% in size
# RECQ1 ADP FP: Counterscreen for RECQ1 Inhibitors: ADP Fluorescence Polarization Displacement Assay. shares compounds with RECQ1 inh-1. ADP fluorescence polarization displacement counterscreen. Potency, µM (highest dose often 228 µM), for inactives: at the top dose activity change, negative = inhibition, actives largely listed as inhibitors. 530 tested, 27% active; further: on the % scale 0 is the no-effect control and ±100 the full control effect; nearly all actives have a fitted effect of over 45% in size
# RECQ1 inh-2: Confirmation qHTS Assay for Inhibitors of RecQ-Like Dna Helicase 1 (RECQ1) - Round 2 Cherry Picks | shares compounds with RECQ1 inh-1 | recombinant RECQ1 DNA unwinding, red fluorescence | Potency, µM (titrated, usually from 119 µM), without a hit: at the highest dose activity, negative = inhibition, most hits filed as inhibitors | 1,100 tested, 15% active; further: on the % scale 0 is the no-effect control and ±100 the full control effect; nearly all actives have a fitted effect of over 50% in size
# Numbers without * were called inactive; i = inactive; ? = inconclusive; / = not tested or not shown; ! = a repeat was not active; [ ] = dose if it differs, or a comment. The list is not random: actives were taken first. Their share in the collection is about 0.71%. Unless noted, the call rests on the fitted dose curve; in most records, active means well fitted curve in the direction sought with a large enough effect; inconclusive means small, poorly fitted or top-dose-only effect, or another doubt; inactive means no such curve, though single readings can be large; an effect the other way counts as inactive or inconclusive. Potency means the concentration at half of the fitted maximal effect.
SMILES,ERG Ets-DNA blk,BLM inh,TRb SRC2 PPI,TexasRed fluor,RECQ1 inh-1,GoLoco inh red,RECQ1 inh-2,others
O=C(O)c1ccc(N2C(=O)/C(=C/c3ccc(-c4ccc([N+](=O)[O-])cc4)o3)C=C2c2ccccc2)cc1,53%,-20%,13%,35µM*[fluorescent],18µM*,41%,/,RECQ1 conf=22µM*
Cc1cc(C)n(Cc2ccc(C(=O)O)cc2)n1,/,-2%,-1%,-2%,-7%,7%,/,
Cc1ccc(C(=O)OCC(=O)NCc2cccs2)s1,11%,/,/,/,/,/,/,
Cc1ccc(C(=O)Nc2ccc(S(=O)(=O)O)c3cc(S(=O)(=O)O)cc(S(=O)(=O)O)c23)cc1NC(=O)c1cccc(NC(=O)Nc2cccc(C(=O)Nc3cc(C(=O)Nc4ccc(S(=O)(=O)O)c5cc(S(=O)(=O)O)cc(S(=O)(=O)O)c45)ccc3C)c2)c1,/,-10%,18%,-6%,20µM*,117%,/,RECQ1 conf=2.5µM*;RECQ1 ADP FP=200%
COCCn1c(=NC(=O)CCS(=O)(=O)c2ccccc2)sc2cc(C(=O)OC)ccc21,-2%,-6%,/,/,/,/,/,
C=CCn1c(SCC(=O)O)nnc1-c1cccs1,0%,2%,-5%,-4%,-3%,5%,/,RECQ1 conf=-4%;RECQ1 ADP FP=5%
O=C(/C=C/Nc1ccccc1)c1ccccc1,-6%,0%,8%,1%,-1%,-17%,/,
CCN(Cc1c(F)cccc1Cl)c1c([N+](=O)[O-])cc(C(F)(F)F)cc1[N+](=O)[O-],/,/,-4%[201 µM],-2%[201 µM],/,/,/,
Cc1cc(OCC(F)(F)C(F)(F)C(F)(F)C(F)(F)C(F)(F)C(F)F)nc(N)n1,-2%,-21%,0%,-2%,28µM*,-14%,-20%,
COc1c(O)cc2c(c1O)C1OC(CO)C(O)[C@H](O)[C@H]1OC2=O (some centres not stated),/,4%,-6%,-2%,-11%,2%,/,
CC(C)OC(=O)CC(=O)c1sc2nc3c(cc2c1N)CN(C)CC3,5%,-23%,-2%,?,13µM*,45%,-7%,
Cc1[nH]c2c(ccc3cccnc32)c1C,-8%,1%,2%,-3%,23%,2%,/,
Cc1ccc(N2C(=O)C3CC(c4ccccc4)=C4C5C=CC(C6C(=O)N(c7ccc(C)cc7)C(=O)C56)C4C3C2=O)cc1 (configuration not stated),-5%,-3%,15%,0%,-6%,5%,/,
Nc1nc(C(=O)O)c(N=Nc2ccccc2)c(=O)[nH]1,/,/,/,/,/,6%[14.2 µM],/,
COc1cc2cc3c(N)c(C(=O)NCc4ccco4)sc3nc2cc1OC,?,-24%,-7%,-28%,?,/,?,
O=C(CSc1ccc(Cl)cc1)Nc1ccc(-c2nc3ccccc3[nH]2)cc1,-4%,-11%,3%,-3%,28µM*,1%,-28%,
COCCn1c(=NC(=O)c2ccc(S(=O)(=O)N3CCc4ccccc4C3)cc2)sc2cc(OC)ccc21,-1%,-2%,-2%,1%,-2%,8%,/,RECQ1 conf=2%;RECQ1 ADP FP=-6%
Cc1[nH]c(=O)c(C(=O)/C=C/c2ccccc2F)c2c1CCCC2,8%,-7%,-6%,0%,32µM*,6%,?,
COc1ccc(C)cc1S(=O)(=O)Nc1ccc(-n2c(C)nc3ccccc3c2=O)cc1,-1%,/,/,/,/,/,/,
COc1ccc(NS(=O)(=O)c2ccc(O)c(NC(=O)c3ccc(S(=O)(=O)N4CCCCCC4)cc3)c2)cc1,-1%,-19%,16%,-1%,6%,4%,/,RECQ1 conf=-13%;RECQ1 ADP FP=10%
C=CCn1c(SCCC(=O)O)nnc1-c1cccs1,1%,6%,-5%,-2%,-2%,-5%,/,
COc1cccc(C(=O)Nc2cccc(-c3ccc4nncn4n3)c2)c1OC,6%,-1%,3%,0%,-3%,14%,/,
CN(C)/C=C1\SC(=S)N(c2ccc(F)cc2)C1=O,78%,0%,-4%,1%,i,226%,/,
CC(C)CSC1=NSC2=NC(=O)/C(=C\c3coc4ccccc4c3=O)C(=N)N12,58%,-24%,15%,-8%,?,77%,/,
COc1ccc(-c2csc(NC(=O)C3CC(=O)N(c4ccc5c(c4)OCCO5)C3)n2)cc1 (configuration not stated),-6%,-7%,14%,-6%,-9%,/,/,
SMILES,ERG Ets-DNA blk,BLM inh,TRb SRC2 PPI,TexasRed fluor,RECQ1 inh-1,GoLoco inh red,RECQ1 inh-2,others
O=C1S/C(=C\C=C\c2ccco2)C(=O)N1c1ccccc1,10%,-18%,0%,-11%,?,42%,-29%,
O=C(CSc1ncnc2sc3c(c12)CCCC3)c1ccco1,-2%,-20%,-23%,-5%,?,52%,-23%,
O=C(/C=C/c1ccco1)N(Cc1ccccc1)C1CCS(=O)(=O)C1 (configuration not stated),-6%[15.4 µM],-12%,1%,3%,-15%,4%,/,
COC(=O)c1c(NC(=O)Cc2cccs2)sc2c1CCCC2,-5%,-25%,2%,-6%,28µM*,35%,?,
CCCn1nnc(NC(=S)NC(=O)/C=C/c2ccco2)n1,15%,-1%,-12%,-4%,?,-1%,-5%,
COc1cccc(-c2nccc(NCc3ccc(OC)cc3OC)n2)c1,/,-3%,/,/,i,-2%,/,
CC(=O)NCCCC[C@H](NC(=O)OC(C)(C)C)C(=O)Nc1ccc2c(C(F)(F)F)cc(=O)oc2c1,/,-4%,6%,0%,-6%,/,/,

# Assay outcomes deposited in PubChem BioAssay by National Center for Advancing Translational Sciences (NCATS).
